Several values for one entry are separate records, joined by “and”; a condition that tells them apart may be missing. Equal values may be shown once. The panel holds about 83,000 compounds, 20% with a hit somewhere; the sample as a whole holds those more often.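 Cells were grown in 96-well plates and exposed to the test compound at a single concentration for 48 hours; results are reported as percent growth, with values below 10 considered active.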 Activity calls are given as the source filed them.
Legend:
Experiment in all cases: NCI-60 one-dose screen, 48 h (100 = growth as untreated, 0 = no growth, -100 = all killed)
Settings in all cases: 10 µM unless noted
[1] = tested on: NCI-H23 lung
[2] = tested on: NCI-H226 lung
[3] = tested on: NCI-H322M lung
[4] = tested on: HOP-62 NSCLC
[5] = tested on: NCI-H460 lung
[6] = tested on: HOP-92 NSCLC
[7] = tested on: NCI-H522 lung
[8] = tested on: A549/ATCC NSCLC
[9] = tested on: 786-0 renal
[10] = tested on: COLO 205 colon
[11] = tested on: DU-145 prostate
[12] = tested on: K-562 leukemia
[13] = tested on: MALME-3M melanoma
[14] = tested on: MDA-MB-231 breast
[15] = tested on: RXF 393 renal
[16] = tested on: SF-268 CNS
[17] = tested on: SF-295 CNS
[18] = tested on: SF-539 CNS
[19] = tested on: UACC-257 melanoma
[20] = tested on: M14 melanoma

| SMILES | growth [1] | growth [2] | growth [3] | growth [4] | growth [5] | growth [6] | growth [7] | growth [8] | growth [9] | growth [10] | growth [11] | growth [12] | growth [13] | growth [14] | growth [15] | growth [16] | growth [17] | growth [18] | growth [19] | growth [20] |
| --- | --- | --- | --- | --- | --- | --- | --- | --- | --- | --- | --- | --- | --- | --- | --- | --- | --- | --- | --- | --- |
| C[N+]1(CC#CC[N+]2(C)CCCC2)CCCC1 | 111% (inactive) | 91.1% (inactive) | 99.8% (inactive) | 105% (inactive) | 106% (inactive) | 90.6% (inactive) | 99.5% (inactive) | 107% (inactive) | 99.2% (inactive) | 103% (inactive) | 106% (inactive) | 106% (inactive) | 99% (inactive) | 102% (inactive) | 103% (inactive) | 95.9% (inactive) | 98.6% (inactive) | 105% (inactive) | 105% (inactive) | 103% (inactive) |
| C=CC[PH+](c1ccccc1)c1ccccc1.C=CC[PH+](c1ccccc1)c1ccccc1.[Pt+2].[S-]c1ncccn1.[S-]c1ncccn1 | 36.6% (inactive) | 3.04% (active) | 85.1% (inactive) | 90.3% (inactive) | 91.6% (inactive) | -7.37% (active) | -46.1% (active) | 71.4% (inactive) | 19.6% (inactive) | -11.5% (active) | 35.5% (inactive) | 5% (active) | -10.8% (active) | 7.07% (active) | -77.6% (active) | 87.4% (inactive) | 84.2% (inactive) | 60.2% (inactive) | 66.7% (inactive) | 1.19% (active) |
| CC/C(=C(\c1ccc(OCCN2CCOCC2)cc1)c1ccc(OC(=O)Cc2ccccc2)cc1)c1ccc(Cl)cc1 | 104% (inactive) | 106% (inactive) | 87.9% (inactive) | 103% (inactive) | 106% (inactive) | 94.4% (inactive) | 92.8% (inactive) | 101% (inactive) | 107% (inactive) | 120% (inactive) | 101% (inactive) | 82.4% (inactive) | 95.1% (inactive) | 109% (inactive) | 114% (inactive) | 94.1% (inactive) | 99.4% (inactive) | 105% (inactive) | 107% (inactive) | 102% (inactive) |
| CC[C@H](C)[C@H](NC(=O)C12CC(NC)(C1)C2)C(=O)N(C)[C@H](C[C@@H](OC(C)=O)c1nc(C(=O)N[C@@H](Cc2ccccc2)C[C@H](C)C(=O)OC)cs1)C(C)C | 15.2% (inactive) | 24.9% (inactive) | 51.2% (inactive) | 28.6% (inactive) | 15% (inactive) | 17.5% (inactive) | -23.9% (active) | 20% (inactive) | 24.7% (inactive) | -19.6% (active) | -8.21% (active) | 6.14% (active) | 69% (inactive) | 13.8% (inactive) | 13.4% (inactive) | 30.4% (inactive) | 4.61% (active) | -7.76% (active) | 56.6% (inactive) | 6.71% (active) |
| Nc1c(Cl)c(Cl)nc(C(=O)O)c1Cl | 104% (inactive) | 102% (inactive) | 80.8% (inactive) | 86.9% (inactive) | 102% (inactive) | 106% (inactive) | 98.6% (inactive) | 108% (inactive) | 103% (inactive) | 117% (inactive) | 120% (inactive) | 83.8% (inactive) | 83.5% (inactive) | 106% (inactive) | 136% (inactive) | 111% (inactive) | 98.6% (inactive) | 84.9% (inactive) | 108% (inactive) | 104% (inactive) |
| CC[C@H](C)[C@H](NC(=O)[C@H]1CCCCN1C)C(=O)N(C)[C@H](C(=O)NC12CC(C(=O)N[C@@H](Cc3ccccc3)C[C@H](C)C(=O)OC)(C1)C2)C(C)C | 97.7% (inactive) | 98.8% (inactive) | 91.9% (inactive) | 92.8% (inactive) | 101% (inactive) | 98.4% (inactive) | 74.2% (inactive) | 92% (inactive) | 103% (inactive) | 110% (inactive) | 105% (inactive) | 98.2% (inactive) | 106% (inactive) | 110% (inactive) | 108% (inactive) | 90.2% (inactive) | 102% (inactive) | 100% (inactive) | 102% (inactive) | 101% (inactive) |
| N#CCN(CC#N)[N+](=O)[O-] | 109% (inactive) | 97.9% (inactive) | 110% (inactive) | 102% (inactive) | 104% (inactive) | 84.9% (inactive) | 94.4% (inactive) | 106% (inactive) | 103% (inactive) | 110% (inactive) | 107% (inactive) | 105% (inactive) | 111% (inactive) | 103% (inactive) | 106% (inactive) | 102% (inactive) | 110% (inactive) | 102% (inactive) | 113% (inactive) | 97% (inactive) |
| O=C(NC1=NCC[Se]1)c1ccccc1O | 65.6% (inactive) | 62.9% (inactive) | 49.4% (inactive) | 39% (inactive) | 16.2% (inactive) | 63.5% (inactive) | 60.9% (inactive) | 56.8% (inactive) | 94.7% (inactive) | 124% (inactive) | 61.1% (inactive) | 50.7% (inactive) | -22.9% (active) | 69.3% (inactive) | 44% (inactive) | 43.3% (inactive) | 95.4% (inactive) | 52.9% (inactive) | 55.3% (inactive) | 42% (inactive) |
| O=C(CCCN1CCC2(CC1)C(=O)NCN2c1ccccc1)c1ccc(F)cc1 | 95.1% (inactive) and 49.3% (inactive) | 117% (inactive) and 102% (inactive) | 97.5% (inactive) and 81.5% (inactive) | 79.1% (inactive) and -10.2% (active) | 108% (inactive) and 94.1% (inactive) | 96.7% (inactive) and 67.2% (inactive) | 108% (inactive) and 80.4% (inactive) | 103% (inactive) and 89.3% (inactive) | 101% (inactive) and 88.3% (inactive) | 34.3% (inactive) and -64.9% (active) | 79% (inactive) and 34% (inactive) | 86% (inactive) and 85.1% (inactive) | 96.1% (inactive) and 92.9% (inactive) | 103% (inactive) and 74.2% (inactive) | 116% (inactive) and 105% (inactive) | 91.1% (inactive) and 62.8% (inactive) | 96.3% (inactive) and 63.4% (inactive) | 124% (inactive) and 62.6% (inactive) | 33.6% (inactive) and 21.6% (inactive) | 80.8% (inactive) and 54% (inactive) |
| COc1ccc(O)c2c(=O)c3c(OC)cc4c(c3oc12)[C@@H]1C=CO[C@@H]1O4 | 6.73% (active) | 36.8% (inactive) | 42.4% (inactive) | 36.6% (inactive) | 8.73% (active) | 70.5% (inactive) | 41.9% (inactive) | 50% (inactive) | 74.6% (inactive) | 36.1% (inactive) | 21.9% (inactive) | 101% (inactive) | 62.8% (inactive) | 67% (inactive) | 61.6% (inactive) | 54.9% (inactive) | 81.6% (inactive) | 37.9% (inactive) | 89.6% (inactive) | 67.4% (inactive) |
| Cc1nc2ccccc2c(=O)n1-c1ccccc1F | 100% (inactive) | 96.6% (inactive) | 111% (inactive) | 81.6% (inactive) | 105% (inactive) | 87.5% (inactive) | 88.1% (inactive) | 76.2% (inactive) | 103% (inactive) | 98.3% (inactive) | 109% (inactive) | 104% (inactive) | 112% (inactive) | 107% (inactive) | 96.5% (inactive) | 100% (inactive) | 98.3% (inactive) | 95.4% (inactive) | 77% (inactive) | 99.4% (inactive) |
| NC(N)=NC(N)=Nc1ccc(Cl)cc1 | 103% (inactive) | 98.5% (inactive) | 109% (inactive) | 112% (inactive) | 106% (inactive) | 89.7% (inactive) | 93.6% (inactive) | 111% (inactive) | 115% (inactive) | 112% (inactive) | 116% (inactive) | 99% (inactive) | 116% (inactive) | 113% (inactive) | 108% (inactive) | 95.4% (inactive) | 98.1% (inactive) | 103% (inactive) | 111% (inactive) | 114% (inactive) |
| CCCCCCCCCCCCCCCC[N+](C)(C)C | -83.6% (active) and 20.7% (inactive) | -54.8% (active) and 46.7% (inactive) | -70% (active) and 60.7% (inactive) | -76.6% (active) and -23.9% (active) | -84% (active) and 0.102% (active) | -45.3% (active) and -18.4% (active) | -57.9% (active) and -39.7% (active) | 29.4% (inactive) | -83.5% (active) and 4.56% (active) | -74% (active) and -89.8% (active) | -91.4% (active) and 15.9% (inactive) | -70% (active) and 9.42% (active) | -76.5% (active) and 13.8% (inactive) | -76.5% (active) and -8.58% (active) | -31.9% (active) | -57.5% (active) and -3.48% (active) | -65.5% (active) and 10.1% (inactive) | -67.3% (active) and -8.94% (active) | 61.2% (inactive) | -87.8% (active) and -43.2% (active) |

From PubChem BioAssay (NCI)
